This assay in a line: viability loss in CCRF-CEM T-lymphoblasts – cell-based, Alamar Blue fluorescence, several timepoints, dry powder, mechanism study for HRAS target identification, late-stage follow-up (AID 720617). The conditions noted are these: activity change: measured here: 8 h treatment viability, at 35 µM, stronger effect = lower value; 48 h, at 35 µM (top of the series).

Results filed as inconclusive are left out. Calls of active or inactive are those of the source.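 Rule for the calls: active = active at all three treatment times, each with half-maximal potency within twice the top valid dose, signal falling; inconclusive = treatment times disagree on the call; inactive = inactive at all three times, including opposite responses.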

As for `CCC(=O)N(c1ccc(OC)c(Cl)c1)C(C(=O)NCCc1ccccc1)c1cccs1` (centres undefined), the activity change was determined as 6.85% and the outcome was inactive.
As for `Cc1onc(C(=O)N2CCN(C(c3ccncc3)c3ccncc3)CC2)c1[N+](=O)[O-]`, the activity change was -0.515% and the compound was classed as inactive.

For the origin of these results see PubChem BioAssay AID720617 (Broad Institute, 2013).
